The values that follow come from PubChem BioAssay AID1259398 (Fisher Drug Discovery Resource Center, 2018).

Each structure is given as a SMILES string. Several values for one entry are separate records, joined by “and”; a condition that tells them apart may be missing. Identical values can stand only once. The campaign covered roughly 290,000 compounds. About 230 (0.079%) were called active. Cut-off read from the data, not from the text of the source: active = inhibition above about 40%; inactive = the rest. Only a selection was taken, and actives are over-represented in it overall.

Sequence of Cyclic GMP-AMP synthase (Homo sapiens) (Q8N884 whole entry, looked up): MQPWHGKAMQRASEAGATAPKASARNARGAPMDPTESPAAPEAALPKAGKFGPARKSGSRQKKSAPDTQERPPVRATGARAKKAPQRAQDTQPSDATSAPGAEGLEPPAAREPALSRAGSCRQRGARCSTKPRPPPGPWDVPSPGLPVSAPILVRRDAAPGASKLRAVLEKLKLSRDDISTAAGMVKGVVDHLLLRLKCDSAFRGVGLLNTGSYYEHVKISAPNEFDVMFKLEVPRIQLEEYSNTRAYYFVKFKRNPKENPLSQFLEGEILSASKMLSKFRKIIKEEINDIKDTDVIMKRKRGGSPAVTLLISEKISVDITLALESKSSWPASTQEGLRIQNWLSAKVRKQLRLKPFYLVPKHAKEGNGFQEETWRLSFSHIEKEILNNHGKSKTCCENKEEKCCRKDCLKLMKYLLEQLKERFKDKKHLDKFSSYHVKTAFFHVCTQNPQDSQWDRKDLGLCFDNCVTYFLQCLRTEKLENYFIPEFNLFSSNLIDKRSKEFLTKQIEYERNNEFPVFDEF

The assay has as its target Cyclic GMP-AMP synthase (Homo sapiens) (UniProt Q8N884). Briefly: Biochemical Kinase-Glo luminescence primary assay, human cyclic GMP-AMP synthase inhibition (AID 1259398).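 Note: 0% = vehicle reaction and 100% = reaction without DNA for no activity.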 As to conditions: recombinant h-cGAS, ATP depletion, at 12.5 µM, stronger effect = higher value. In general terms: Kinase-Glo measures the ATP left after a reaction by luminescence.
As for `CC(NCc1ccccc1Cn1cccn1)C(=O)NC1CCCC1` (stereo not drawn), the inhibition was -4.67% (inactive).
In the case of `O=C(O)CCCc1ccc(Br)s1`, the inhibition is 74.1% (active).
Take `Cn1c(SCC(=O)N2CCN(c3ccccc3)CC2)nnc1C(F)(F)F`: the inhibition is -6.17% (inactive).
As to `O=C1c2cccc3cccc(c23)C(=O)N1CCCCCc1n[nH]c(=S)o1`, the inhibition is -2.3% (inactive).
Regarding `CCOC(=O)C1CCCN(Cn2c(=O)c3ccccc3n3nc(C)cc23)C1` (stereo not drawn), the inhibition is -0.416% (inactive).
Under `COc1cccc(-c2nc(OCc3ccc(F)cc3)nn2-c2cccc(NC(=O)C3CCC3)c2)c1` stands -6.9% (inactive).
In the case of `C=CC(=O)Nc1ccc2ncnc(Nc3ccc(OCc4cccc(F)c4)c(Cl)c3)c2c1`, the inhibition was 43.2% (active).
`O=C(CCC1CCN(C(=O)c2cccc(-n3cccn3)c2)CC1)Nc1ccccc1`: the inhibition is -9.6% (inactive).
Under `Cn1cnnc1Sc1ccc(Cl)cc1NC(=O)C1CCCCC1` stands -8.95% (inactive).
Then `CC(C)(CNC(=O)c1cc2cccc(F)c2o1)C1CCCCO1` (stereo not drawn), with -5.71% (inactive); and `Cn1cc(CN2CCN(c3ccc(Cl)cn3)CC2)c(-c2ccc3c(c2)OCCO3)n1`, with -7.9% (inactive); and `Cc1ccc(CN(Cc2nc3cc(C)ccc3o2)C(=O)CC(C)C)cc1`, with -3.11% (inactive).
Then `Cc1cc(-c2n[nH]c(=O)n2CCc2ccc(F)cc2)n(C)n1`, with 2.4% (inactive); and `Cc1ccc(Nc2nc(Nc3cccc(F)c3)nc3nccnc23)cc1Cl`, with -0.96% (inactive); and `C=CCn1c(SCC(=O)c2cc(C)n(Cc3ccco3)c2C)nc2sc(C)c(C)c2c1=O`, with -4.88% (inactive).
Regarding `N#CC1C(=N)C(C#N)(C#N)C(c2ccco2)C2CCCC=C12` (stereo not drawn), the inhibition was -7.43% (inactive).
Then `O=C(C=Cc1ccc(Br)o1)NC1CCCCCC1`, with -5.99% (inactive).
Then `N#Cc1cccc(NC(=O)CN(Cc2ccco2)Cc2cccs2)c1`, with -0.473% (inactive).
Under `Cc1ccsc1C(=O)N1CCCC(CNC(=O)c2ccc(-c3ccccc3)cc2)C1` (stereo not drawn) stands -7.02% (inactive) and -6.34% (inactive); under `O=C(NC1CCC1)c1ccc(-c2cc(-c3cccc(C(F)(F)F)c3)n[nH]2)cc1`, -8.56% (inactive); under `O=C(O)C=Cc1ccc(Br)s1`, -0.785% (inactive).
On to `Nc1ccc(NC(=S)NCc2ccco2)cc1[N+](=O)[O-]`, for which the inhibition was -4.64% (inactive).
Then `COc1cc(C(=O)n2nc(C)c(Sc3ccccc3[N+](=O)[O-])c2C)cc(OC)c1OC`, with -6.71% (inactive); and `CCOc1ccc(N2CCN(C(=O)CCc3ccccc3)C(C)C2=O)cc1` (stereo not drawn), with -2.37% (inactive); and `N#CCCN(CCC#N)Cn1c(=O)oc2cc(Br)ccc21`, with -6.19% (inactive).
Consider `CC1(C(=O)NCc2cccs2)CCN1Cc1ccc2c(c1)OCCO2` (stereo not drawn), for which the inhibition is -11% (inactive).
Consider `COCc1c(Br)c(C)nc(OCC(=O)N/N=C\c2cc(I)c(OCc3ccccc3Cl)c(OC)c2)c1C#N`, for which the inhibition was -3.7% (inactive).
Then `CC(C(=O)N1CCCCCC1)N1CCCC(C(=O)Nc2ccccc2)C1` (stereo not drawn), with -13.6% (inactive).
`NC(=O)COc1ccc(C(=O)N2CCCC2CCc2ccccc2)cc1` (stereo not drawn): the inhibition is -3.77% (inactive).
`Cc1ccc(Nc2nc(N3CCN(c4ccc(F)cc4)CC3)nc3nccnc23)c(C)c1`: the inhibition was -2.31% (inactive).
Turning to `CCc1[nH]n(-c2ccc(Cl)c(Cl)c2)c(=O)c1C1=C([n+]2cccc(C)c2)C(=O)N(CC(C)C)C1=O`, the inhibition is -10.4% (inactive).
On to `CCC(CO)N(Cc1ccc(F)cc1)Cc1c(C)nn(C)c1Cl` (stereo not drawn), for which the inhibition was -10.3% (inactive).
Then `CC(=O)c1[nH]c(C)c(C(=O)N2CCCCC2CCc2ccccn2)c1C` (stereo not drawn), with -5.8% (inactive); and `CCN1C(=O)N(Cc2cccc(OC)c2)C(=O)C12CCN(Cc1cn[nH]c1-c1ccc(F)cc1)CC2`, with 11% (inactive).
As to `CCOC(=O)c1[nH]c(C)c(C(=O)C(C)N(CCOC)C(=O)Nc2c(C)cccc2C)c1C` (stereo not drawn), the inhibition was -3.12% (inactive).
For the compound `Cc1cc(C(=O)N2CCC(N(C)C)C2)ccc1NC(=O)c1ccco1` (stereo not drawn), the inhibition was -11.4% (inactive).
Under `N#CC1C(=N)SC(=N)C(C#N)C1c1ccco1` (stereo not drawn) stands 53.9% (active).
For `Cc1n[nH]c(=O)c2c(NC(=O)CSc3nnc(C)n3C3CC3)oc(C)c12`, the inhibition is -6.69% (inactive).
Then `O=C(NNc1cccc(Cl)c1)[C@@H]1CCCN1c1nccc(Nc2ccccc2)n1`, with -0.74% (inactive); and `Cc1ccc(OC(C)C(=O)N(C)C2CCS(=O)(=O)C2)c(Br)c1` (stereo not drawn), with -12.8% (inactive) and -9.58% (inactive); and `CCOc1cc(Br)cc(/C=N\Nc2nc(N3CCCCC3)nc(N3CCCCC3)n2)c1O`, with -5.11% (inactive).
For `COc1cn(CC(=O)NCc2ccc3c(c2)OCO3)c(CSc2ncccn2)cc1=O`, the inhibition was -5.34% (inactive).
Then `Clc1ccccc1Cn1ncc2c(N3CCN(CCOc4cccc5ccccc45)CC3)ncnc21`, with -10.9% (inactive); and `O=C(O)CSc1nnc(CCc2ccccc2)n1-c1cccnc1`, with -3.94% (inactive); and `CCOc1cccc(-c2ccc(Nc3ccc(OC)cc3C)nc2)c1`, with -0.0439% (inactive).
For the compound `CC(C)n1nccc1NC(=O)CN(C)S(=O)(=O)c1ccc(Cl)s1`, the inhibition is -6.6% (inactive).
With `CCc1c(C(=O)N2CCCC2)c(CC(C)C)nn1-c1ccc(Cl)cc1`, the inhibition is -4.87% (inactive).
Then `O=C(CCCOc1cccc(Cl)c1Cl)N1CCN(C2CCOC2)CC1` (stereo not drawn), with -4.45% (inactive); and `CCCc1c(C(=O)NCc2cccnc2)cnn1-c1ccccc1C`, with -8.73% (inactive); and `O=C(CSc1nc(=O)n(CCCN2CCOCC2)c2c1CCC2)N1CCc2ccccc21`, with -6% (inactive).
Under `O=C(CCNC(=O)C1CC2(CCNCC2)CN1)Nc1nccs1` (stereo not drawn) stands -7.06% (inactive).
For the compound `COCCNC(=O)c1ccc(CSc2nnc(Cc3ccccc3)n2-c2ccc(OC)cc2)cc1`, the inhibition was 5.06% (inactive).
As to `COc1cccc(CSc2nnc(CNC(=O)Nc3cc(C(F)(F)F)cc(C(F)(F)F)c3)n2-c2ccc(C)cc2)c1`, the inhibition is -18% (inactive).
`COc1ccc(CCN(Cc2ccc(C)s2)C(=O)CN(CC2CCCO2)S(=O)(=O)c2c(C)cc(C)cc2C)cc1OC` (stereo not drawn): the inhibition is -7.86% (inactive).
Then `CC(=O)c1cccc(N2C(=O)C3C4C=CC(C5CC45)C3C2=O)c1` (stereo not drawn), with -3.94% (inactive).
Then `CN1CCn2nc(C(=O)NC(c3ccccc3)c3ccco3)cc2C1` (stereo not drawn), with -5.91% (inactive); and `CN(CCCOc1ccccc1Cl)C(=O)C1(N)CC1`, with -6.84% (inactive).
For `CC(=O)CC1(O)C(=O)Nc2ccc(I)cc21` (stereo not drawn), the inhibition was 2.23% (inactive).

The inhibition is the relative decrease from the control value, in per cent.
